# TGFb SMAD3 inh: inhibitors of TGF-b signaling; HepG2 CAGA-GFP TGF-b/SMAD3 reporter, GFP fluorescence, 18 h; TGF-beta stimulated, 500 pg/mL final; Potency, µM (doses to about 46.1 µM), usual class: inhibitors; 410,000 tested, 1.2% active; note: nearly all actives have a fitted effect of over 65% in size
#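 Using HEPG2 CAGA-GFP reporter cells at 1000 cells/well, we pinned test compounds, stimulated with recombinant TGF-beta (500 pg/mL final) and measured total well GFP after 18 h.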
# TDP1 cell noCPT: qHTS for Inhibitors of human tyrosyl-DNA phosphodiesterase 1 (TDP1): qHTS in cells in absence of CPT; DT40 Tdp1-/- hTDP1 cells, no CPT, ATP luminescence, 48 h; Potency, µM (series often up to 46.2 µM), actives largely listed as inhibitors; 420,000 tested, 15% active; AID 686978, 2013; note: nearly all actives have a fitted effect of over 55% in size
#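 Growth of hTDP1-complemented DT40 Tdp1-knockout cells is measured by ATP luminescence after at least 48 hr compound exposure at 37 °C, with DMSO substituting for the 20 nM CPT used in the parallel screen.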
# HepG2 viability: kills HepG2 cells in TGF-b inhibitor counter-screen | HepG2 CAGA-GFP viability, ATP luminescence, 18 h | Potency, µM (titrated, usually from 46.1 µM), usual class: cytotoxic | 410,000 tested, 0.76% active | AID 588856
#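 CellTiter-Glo luminescence gave cytotoxicity after 18 hours at 37 degrees C. The cells were HepG2 CAGA-GFP in 1% FBS DMEM, stimulated with 500 pg/mL TGF-beta after compound addition. %Activity was normalised to no-cell wells (complete cell-killing) and DMSO (no toxicity), and curves were fitted and classified.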
# ATXN viability: reduces viability in counter-screen for ATXN expression inhibitors | 400,000 tested, 0.49% active | S2 cells (HEK-293 line with an ATXN2-luciferase reporter) viability, CellTiter-Fluor protease fluorescence, 24 h | Potency, µM (top dose mostly 56.7 µM), actives largely listed as cytotoxic; note: nearly all actives have a fitted effect of over 40% in size
# ATXN2 expr inh: reduces ATXN2 reporter expression in HEK-293 cells | HEK-293 ATXN2-luciferase reporter, luminescence, 24 h | Potency, µM (series often up to 57 µM), actives largely listed as inhibitors | 360,000 tested, 0.72% active | AID 1745845; note: nearly all actives have a fitted effect of over 55% in size
#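 ATXN2-luciferase reporter cells (luciferase flanked by upstream and downstream ATXN2 gene portions) were treated 24 h at 37 °C with compounds at up to 57 uM. SteadyGlo luminescence gave expression; GF-AFC fluorescence gave viability.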
# TDP1 cell CPT: DT40-hTDP1 cell growth loss with CPT | chicken DT40 Tdp1-/-;hTDP1 cells + 20 nM CPT, ATP luminescence, 48 h | Potency, µM (series often up to 46.2 µM), hits mostly inhibitors | 420,000 tested, 12% active; note: nearly all actives have a fitted effect of over 55% in size
#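 Chicken DT40 Tdp1-/- cells stably complemented with human TDP1 were seeded at 400 cells/well in medium containing 20 nM camptothecin, exposed to pin-transferred compounds, and grown at 37 °C for at least 48 hr. Viability was read as ATP luminescence.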
# Hits are given with their value; n = inactive; u = inconclusive; x = not tested or not shown. An excerpt weighted towards active compounds, which were near 17% of everything screened. Calls come from the whole dose curve; as a rule, active = well fitted curve in the direction sought with a large enough effect; inconclusive = small, poorly fitted or top-dose-only effect, or another doubt; inactive = no such curve, though single readings can be large; an effect the other way counts as inactive or inconclusive.
SMILES,TGFb SMAD3 inh,TDP1 cell noCPT,HepG2 viability,ATXN viability,ATXN2 expr inh,TDP1 cell CPT
O=C(NCc1cccnc1)c1cc2nc(-c3ccc4c(c3)OCO4)cc(C(F)(F)F)n2n1,n,n,n,n,x,n
Cc1cc(C)cc(NC(=O)Nc2ccc3nc(N4CCN(C)CC4)cc(C)c3c2)c1,n,20.6µM,n,n,n,23.1µM
COc1ccc(-c2cc3ccccc3nc2N)cc1OC,n,20.6µM,n,n,x,18.4µM
COCCNc1c2c(nc3ccccc13)CCC2,n,u,n,n,n,n
OC(c1ccc2c(c1)CN(Cc1cccn1-c1cccnc1)CCO2)C1CCCCC1 (stereo not given),x,n,x,n,x,u
CC(C)(C)NC(=O)C(c1ccc(-c2ccccc2)cc1)n1c(=O)c(-c2cc3ccccc3[nH]2)nc2ccccc21 (stereo not given),x,14.6µM,x,x,x,u
Cn1c(=O)c2sc3c(c2n(CC(=O)Nc2ccccc2)c1=O)COC(C)(C)C3,n,n,n,n,n,n
O=C(c1cc(Cl)nc2ccccc12)N(Cc1nnc(-c2ccc(Cl)cc2)o1)C1CC1,u,16µM,n,u,n,12µM
CC1=NN(Cc2ccccc2)C(=O)C1C(c1ccncc1)C(C#N)C#N (stereo not given),u,u,n,n,x,u
CCCNc1nc2c(c(=O)n(C)c(=O)n2C)n1CCc1ccccc1,n,7.08µM,n,n,n,5.01µM
Nc1ncnc2c1c(-c1cccc(OCc3ccccc3)c1)cn2C1CC(CN2CCCC2)C1 (stereo not given),x,x,x,x,31µM,x
COc1ccccc1CNC(=O)C1CCCN(S(=O)(=O)c2cnc[nH]2)C1 (stereo not given),n,n,n,n,n,n
c1ccc(-n2nnc3ccccc32)cc1,n,n,n,n,n,n
Cc1ccc2nc(-c3ccc(F)cc3)c(Cc3ccccc3C(F)(F)F)n2c1,u,u,n,u,n,u
COc1ccc2c(CCNC(=O)/C=C/c3ccc(OC)c(OC)c3)c[nH]c2c1,n,18.4µM,n,n,n,u
NC(=O)NC(=O)C(c1ccccc1)N1CCN(S(=O)(=O)Cc2ccccc2)CC1 (stereo not given),n,n,n,n,n,n
O=C1c2sc3nc4n(c(=O)c3c2CCC1Br)CCCCC4 (stereo not given),n,2.9µM,n,u,n,3.3µM
Fc1ccc(-n2cc(CNCCc3cccnc3)c(-c3ccccc3Cl)n2)cc1,u,23µM,n,u,n,15µM
O=C(Cn1c(=O)c(C(F)(F)F)nc2ccccc21)Nc1ccc(Br)cc1F,n,n,n,n,n,n
Cc1ccc(C(=O)N2CCC3(CC2)Oc2ccc(F)cc2C(=O)C32CC(c3cccnc3)=NO2)s1 (stereo not given),n,n,n,n,n,u
COc1ccc(CCNC(=O)c2ccc(Cn3c(=O)c4ccccc4n(Cc4cccc(F)c4)c3=O)cc2)cc1OC,u,16.4µM,n,28.2µM,u,16.4µM
Cc1cc(N2CCOCC2)nc2ccc(NC(=O)CCC(=O)N3CCC(C)CC3)cc12,u,u,n,n,n,n
Cc1nc2c(OCc3ccccc3)cccn2c1N(C)C(=O)C1CCCCC1,n,u,n,n,n,u
COc1ccc2oc(-c3ccc(C)c(NC(=O)c4ccc(-c5ccccc5[N+](=O)[O-])o4)c3)nc2c1,n,9.2µM,n,n,n,18µM
COc1cccc(-c2nc(CS(=O)(=O)CC(=O)NCCc3ccc(OC)cc3OC)c(C)o2)c1,u,23.1µM,n,n,n,18.4µM
SMILES,TGFb SMAD3 inh,TDP1 cell noCPT,HepG2 viability,ATXN viability,ATXN2 expr inh,TDP1 cell CPT
O=C(c1ccc(S(=O)(=O)N2CCCC2)cc1)N1CCCC(C(F)(F)F)C1 (stereo not given),n,n,n,n,n,n
COc1ccc(CN=C2NC(=O)CC(C(=O)Nc3ccccc3C)S2)cc1 (stereo not given),n,n,n,n,n,n
Cc1ccccc1Oc1ccc2c(c1)[C@@H]1C[C@H](N(C)C(=S)Nc3ccc(F)cc3)[C@H]([C@H](C)O)C(=O)N1CC2,u,u,n,u,u,21µM
COc1cc(C(O)c2nc(-c3cccc(C#N)c3)cs2)ccc1F (stereo not given),n,u,n,n,n,u
CCC1Sc2ccc(S(=O)(=O)Nc3ccc(OC)c(OC)c3)cc2NC1=O (stereo not given),n,8.2µM,n,n,n,21µM
COc1ccc(C(=O)N/N=C/c2cccnc2)cc1,n,n,n,n,n,n
Fc1ccc(N/N=C2/CC(c3ccccc3)Oc3ccccc32)c(F)c1 (stereo not given),n,n,n,n,n,n
CCCCOc1ccccc1C(=O)N(Cc1sccc1C)C1CCS(=O)(=O)C1 (stereo not given),x,21µM,n,x,x,u
CCOc1ccc(Cl)cc1-c1cc(C(=O)NCC2CCCCC2)[nH]n1,n,6.5µM,n,n,n,4.1µM
Cc1coc2cc3oc(=O)c(CC(=O)NCCc4ccccc4F)c(C)c3cc12,n,n,n,x,x,n
CCCCN1CC(COCc2ccccc2)Oc2cccc(F)c2S1(=O)=O (stereo not given),u,u,n,n,n,u
CC(=O)Nc1cc(-c2ccccc2N(C)C)cn2c(-c3cccc(C(F)(F)F)c3)cnc12,u,u,n,n,n,u
COc1ccc(CCN2C(=S)N(c3ccc(Cl)cc3)C(=O)C2CC(N)=O)cc1OC (stereo not given),u,16.4µM,n,n,n,14.6µM
COc1ccc2cc(C(=O)C3CCCN(Cc4cccc(C)n4)C3)ccc2c1 (stereo not given),u,8.2µM,n,n,n,2.6µM
CN(C)N=Nc1ccc(/C=C2\C=Cc3ccccc32)cc1,n,u,n,x,x,14µM
Cc1cc(C(=O)NCc2nc(-c3ccccc3NC(=O)C3CCCO3)oc2C)nc(C)n1 (stereo not given),x,n,x,u,x,n
COc1ccc(S(=O)(=O)NCCc2nnc3ccc(SCC(=O)Nc4ccc(C(F)(F)F)cc4)nn23)cc1,n,23µM,n,x,x,u
COc1cccc(NC(=O)c2ccc3c(c2)CCN3S(C)(=O)=O)c1,n,u,n,u,n,u
Cc1ccc2cc(C)c(SCC(=O)NCC3CCCO3)nc2c1 (stereo not given),n,u,n,n,n,n
COc1ccc(S(=O)(=O)N2CCCCC2)cc1NC(=O)C1CC(=O)N(Cc2ccccc2)C1 (stereo not given),n,n,n,n,n,n
CC(=C/C(=O)O)/C=C/c1ccco1,n,7.3µM,n,n,n,6.5µM
COc1ccc(N(C(=O)c2snc(C(N)=O)c2N)C(C(=O)NC2CCCCC2)c2ccc(C)o2)cc1 (stereo not given),n,16.4µM,n,u,n,u
CCCCOc1ccc(Cc2c(O)nc(SC)[nH]c2=O)cc1,n,n,n,u,n,n
O=C(NC1C=CS(=O)(=O)C1)c1sc2ccccc2c1Cl (stereo not given),n,23µM,n,n,u,u
CCN(CC)C(=O)c1cccc(-c2csc(C(O)c3ccc(OC)cc3)n2)c1 (stereo not given),n,18µM,n,n,u,16µM
COC(=O)c1ccc(C(=O)N2CCCC(C)(C(=O)NS(=O)(=O)C3CC3)C2)cc1 (stereo not given),n,1.46µM,n,n,n,u
O=C(Nc1ccccc1)c1cc(C2CCCCN2C(=O)c2ccc3c(c2)CCO3)on1 (stereo not given),n,18.4µM,n,n,n,23.1µM

# Assay outcomes (PubChem)
